Experimental data reported in PubChem BioAssay AID1159580 (chemical genetic matrix, 2015).
Screen size: about 5,500 compounds; about 2,000 (36%) were called active. Another 18% or so got no clear call; they are omitted. Rule as the data show it: active = normalized growth mostly below about 0.91 (no sharp cut-off); inconclusive = no clear call, values can overlap the other calls; inactive = mostly above about 0.92. This is one part of the list.

Test: chemical genetic growth profiling, strain panel (AID 1159580);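 also: tested at 20 µM; growth read once vehicle control cultures reached saturation at 30 °C; 1 = growth at the plate median or of vehicle wells; lower values mean less growth of the strain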
Settings: growth OD

Measured: normalized growth

CC(=O)OCC(=O)[C@@]12OC3(CCCC3)O[C@@H]1CC1C3CCC4=CC(=O)C=C[C@]4(C)[C@@]3(F)[C@@H](O)C[C@@]12C (some centres not stated)
inactive: S. cerevisiae deletion strains, locus YJR075W, strain HOC1, active compounds read low 1.01 | S. cerevisiae deletion strains, locus YKL009W, strain mrt4, active compounds read low 0.967 | S. cerevisiae deletion strains, locus YKL068W, active compounds read low 0.991 | S. cerevisiae deletion strains, locus YKL085W, strain MDH1 (second series), active compounds read low 0.994 | S. cerevisiae deletion strains, locus YKL085W, strain MDH1, active compounds read low 0.994 | S. cerevisiae deletion strains, locus YKL160W, strain elf1, active compounds read low 1.01 | S. cerevisiae deletion strains, locus YKL190W, strain CNB1, active compounds read low 0.997 | S. cerevisiae deletion strains, locus YKR001C, strain vps1, active compounds read low 0.985 | S. cerevisiae deletion strains, locus YKR026C, strain gcn3, active compounds read low 1.02 | S. cerevisiae deletion strains, locus YKR091W, strain srl3, active compounds read low 1.01 | S. cerevisiae deletion strains, locus YLL001W, strain dnm1, active compounds read low 1 | S. cerevisiae deletion strains, locus YLL026W, active compounds read low 1.01 | S. cerevisiae deletion strains, locus YLL041C, strain sdh2, active compounds read low 1.02 | S. cerevisiae deletion strains, locus YLR027C, strain aat2, active compounds read low 1.01 | S. cerevisiae deletion strains, locus YLR039C, strain RIC1, active compounds read low 0.94 | S. cerevisiae deletion strains, locus YLR058C, strain SHM2, active compounds read low 1.01 | S. cerevisiae deletion strains, locus YLR102C, strain apc9, active compounds read low 0.992 | S. cerevisiae deletion strains, locus YLR113W, strain HOG1, active compounds read low 0.989 | S. cerevisiae deletion strains, locus YLR221C, strain rsa3, active compounds read low 1.01 | S. cerevisiae deletion strains, locus YLR258W, strain gsy2, active compounds read low 1.02 | S. cerevisiae deletion strains, locus YLR262C, strain YPT6 (second series), active compounds read low 1 | S. cerevisiae deletion strains, locus YLR262C, strain YPT6, active compounds read low 0.961 | S. cerevisiae deletion strains, locus YLR268W, strain sec22, active compounds read low 0.958 | S. cerevisiae deletion strains, locus YLR320W, strain mms22, active compounds read low 1.02 | S. cerevisiae deletion strains, locus YLR330W, strain CHS5, active compounds read low 1.01 | S. cerevisiae deletion strains, locus YLR342W, strain FKS1 (second series), active compounds read low 1.05 | S. cerevisiae deletion strains, locus YLR342W, strain FKS1, active compounds read low 1.02 | S. cerevisiae deletion strains, locus YLR357W, strain rsc2, active compounds read low 1.04 | S. cerevisiae deletion strains, locus YLR370C, strain arc18, active compounds read low 1.02 | S. cerevisiae deletion strains, locus YLR371W, strain rom2, active compounds read low 0.984 | S. cerevisiae deletion strains, locus YLR384C, strain iki3, active compounds read low 1.01 | S. cerevisiae deletion strains, locus YLR418C, strain cdc73, active compounds read low 0.944 | S. cerevisiae deletion strains, locus YML016C, strain PPZ1, active compounds read low 1.02 | S. cerevisiae deletion strains, locus YML032C, strain rad52, active compounds read low 0.968 | S. cerevisiae deletion strains, locus YML120C, strain ndi1, active compounds read low 1.02 | S. cerevisiae deletion strains, locus YML124C, strain tub3, active compounds read low 0.988 | S. cerevisiae deletion strains, locus YMR058W, strain fet3, active compounds read low 1.02 | S. cerevisiae deletion strains, locus YMR078C, strain ctf18, active compounds read low 1 | S. cerevisiae deletion strains, locus YMR125W, strain sto1, active compounds read low 1.03 | S. cerevisiae deletion strains, locus YMR129W, active compounds read low 1.02 | S. cerevisiae deletion strains, locus YMR205C, strain PFK2, active compounds read low 1.02 | S. cerevisiae deletion strains, locus YMR223W, strain ubp8, active compounds read low 1.01 | S. cerevisiae deletion strains, locus YMR231W, strain pep5, active compounds read low 1.01 | S. cerevisiae deletion strains, locus YMR263W, strain SAP30, active compounds read low 1.01 | S. cerevisiae deletion strains, locus YMR307W, strain GAS1, active compounds read low 1.11 | S. cerevisiae deletion strains, locus YNL067W, strain RPL9B, active compounds read low 1 | S. cerevisiae deletion strains, locus YNL071W, strain lat1, active compounds read low 1.01 | S. cerevisiae deletion strains, locus YNL128W, strain TEP1, active compounds read low 1.03 | S. cerevisiae deletion strains, locus YNL153C, strain GIM3, active compounds read low 0.996 | S. cerevisiae deletion strains, locus YNL183C, strain NPR1, active compounds read low 0.954 | S. cerevisiae deletion strains, locus YNL209W, strain ssb2, active compounds read low 1.01 | S. cerevisiae deletion strains, locus YNL233W, strain BNI4, active compounds read low 1.01 | S. cerevisiae deletion strains, locus YNL248C, strain rpa49, active compounds read low 0.978 | S. cerevisiae deletion strains, locus YNL250W, strain rad50, active compounds read low 0.994 | S. cerevisiae deletion strains, locus YNL271C, strain bni1, active compounds read low 0.984 | S. cerevisiae deletion strains, locus YNL298W, strain CLA4, active compounds read low 0.982 | S. cerevisiae deletion strains, locus YNL307C, strain MCK1, active compounds read low 0.992 | S. cerevisiae deletion strains, locus YNL322C, strain KRE1 (second series), active compounds read low 1.03 | S. cerevisiae deletion strains, locus YNL322C, strain KRE1, active compounds read low 1.01 | S. cerevisiae deletion strains, locus YNR049C, strain mso1, active compounds read low 1.03 | S. cerevisiae deletion strains, locus YNR052C, strain pop2, active compounds read low 0.99 | S. cerevisiae deletion strains, locus YOL006C, strain TOP1, active compounds read low 1.01 | S. cerevisiae deletion strains, locus YOL012C, strain htz1 0.599 | S. cerevisiae deletion strains, locus YOL147C, strain pex11, active compounds read low 1 | S. cerevisiae deletion strains, locus YOR001W, strain rrp6, active compounds read low 1.02 | S. cerevisiae deletion strains, locus YOR061W, strain CKA2, active compounds read low 1.01 | S. cerevisiae deletion strains, locus YOR069W, strain VPS5, active compounds read low 1.01 | S. cerevisiae deletion strains, locus YOR070C, strain gyp1, active compounds read low 1.02 | S. cerevisiae deletion strains, locus YOR080W, strain dia2, active compounds read low 1.04 | S. cerevisiae deletion strains, locus YOR083W, strain WHI5, active compounds read low 0.998 | S. cerevisiae deletion strains, locus YOR106W, strain vam3, active compounds read low 1.01 | S. cerevisiae deletion strains, locus YOR136W, strain idh2, active compounds read low 0.981 | S. cerevisiae deletion strains, locus YOR144C, strain elg1, active compounds read low 0.991 | S. cerevisiae deletion strains, locus YOR184W, strain ser1, active compounds read low 0.983 | S. cerevisiae deletion strains, locus YOR231W, strain MKK1, active compounds read low 0.963 | S. cerevisiae deletion strains, locus YOR265W, strain rbl2, active compounds read low 1.02 | S. cerevisiae deletion strains, locus YOR270C, strain vph1, active compounds read low 0.921 | S. cerevisiae deletion strains, locus YOR290C, strain snf2, active compounds read low 1.01 | S. cerevisiae deletion strains, locus YOR316C, strain cot1, active compounds read low 1 | S. cerevisiae deletion strains, locus YPL051W, strain arl3, active compounds read low 1.02 | S. cerevisiae deletion strains, locus YPL055C, strain LGE1, active compounds read low 1.01 | S. cerevisiae deletion strains, locus YPL078C, strain atp4, active compounds read low 1.01 | S. cerevisiae deletion strains, locus YPL106C, strain sse1, active compounds read low 1.1 | S. cerevisiae deletion strains, locus YPL240C, strain hsp82, active compounds read low 1.01 | S. cerevisiae deletion strains, locus YPL241C, strain CIN2, active compounds read low 1.01 | S. cerevisiae deletion strains, locus YPL256C, strain CLN2, active compounds read low 0.975 | S. cerevisiae deletion strains, locus YPR119W, strain clb2, active compounds read low 0.982 | S. cerevisiae deletion strains, locus YPR141C, strain kar3, active compounds read low 0.989 | S. cerevisiae deletion strains, locus YPR163C, strain tif3, active compounds read low 0.98 | S. cerevisiae deletion strains, locus YPR167C, strain met16, active compounds read low 0.999 | S. cerevisiae deletion strains, strain wtn01, active compounds read low 0.98 | S. cerevisiae strains, strain wild type, active compounds read low 1.01
